The list is not random: actives were taken first. Their share in the collection is about 28%.
CYP2C19 inhib: inhibitors of human CYP2C19 | 21% of 96,000 active | AID 778 | P33261 | CYP2C19 Supersomes, luciferin-H EGE luminescence, 30 min | inhibition, % at 5 µM;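 active = CYP2C19 inhibition above a set limit at 5 µM in the primary screen, cut at about 50% in these data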;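 also: plate controls were negative control wells for no effect and 2.5 mM tranylcypromine positive control for full effect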
Target sequence (P33261 whole entry, looked up): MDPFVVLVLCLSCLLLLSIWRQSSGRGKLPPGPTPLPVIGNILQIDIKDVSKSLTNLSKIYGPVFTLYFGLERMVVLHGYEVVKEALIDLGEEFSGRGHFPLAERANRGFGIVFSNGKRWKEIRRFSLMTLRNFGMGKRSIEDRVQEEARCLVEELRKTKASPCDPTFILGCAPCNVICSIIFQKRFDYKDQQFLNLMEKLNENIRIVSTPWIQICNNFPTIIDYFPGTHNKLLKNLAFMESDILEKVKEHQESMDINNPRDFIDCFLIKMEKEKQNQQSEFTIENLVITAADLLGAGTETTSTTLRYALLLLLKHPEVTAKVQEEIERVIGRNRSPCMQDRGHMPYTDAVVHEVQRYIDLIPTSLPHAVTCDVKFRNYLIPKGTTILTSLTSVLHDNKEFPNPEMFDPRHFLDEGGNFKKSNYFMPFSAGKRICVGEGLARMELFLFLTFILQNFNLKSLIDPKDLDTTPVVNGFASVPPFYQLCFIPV
Plk1 PBD FP: blocks phosphopeptide binding to human Plk1 polo box domain | Plk1 PBD phosphopeptide binding, fluorescence polarization | 0.13% of 97,000 active | P53350 | AID 693 | inhibition, %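 (tested at about 20 µM)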; in the data active = inhibition above about 34%, passing the limit was not always enough
CYP2C9 activ: CYP2C9 (human) activation | recombinant CYP2C9, luciferin-H conversion, luminescence; stronger effect = higher value; factor 1 = untreated enzyme, 0 = blocked | activation factor at 5 µM | 1.4% of 96,000 active | AID 1024;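 active = activation factor of 2 or more for CYP2C9 at a 5 µM dose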;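 also: 0 = sulfaphenazole-blocked wells and 1 = vehicle-only wells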
CYP2C9 inhib: inhibitors of human CYP2C9; P11712; CYP2C9 Supersomes, luciferin-H conversion, luminescence; inhibition, % at 5 µM; 20% of 96,000 active; AID 777;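 active = blocking of liver enzyme CYP2C9 beyond about 50% at 5 µM, limit read from the data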
CYP2C19 act: activators of human cytochrome P450 2C19. 96,000 tested, under 10 active. AID 1025. P33261. recombinant CYP2C19, luciferin-H EGE luminescence; stronger effect = higher value; 0 = fully inhibited enzyme, 1 = untreated enzyme. activation factor at 5 µM;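 active = activation factor of at least 2 at 5 µM in the primary screen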;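 also: 0 = wells with 2.5 mM tranylcypromine and 1 = vehicle-only wells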
PLK1 inh: inhibitors of human PLK1 kinase | 0.53% of 97,000 active | P53350 | recombinant PLK1 kinase, TR-FRET peptide phosphorylation | inhibition, % at 10 µM;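 active = inhibition of 50% or more in the single-concentration screen; inactive = inhibition below 50%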;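 also: 0% = DMSO max control and 100% = H-89 dihydrochloride min control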
* marks the source's active call; other numbers are inactive results; . = no result shown.

SMILES | CYP2C19 inhib | Plk1 PBD FP | CYP2C9 activ | CYP2C9 inhib | CYP2C19 act | PLK1 inh
OCCn1c(SC2CCCCC2)nc2ccccc21 | 39 | 8 | 0.8 | 16 | 0.6 | -7
COc1ccc(NC(=O)CC2C(=O)N(c3ccc(Cl)cc3)C(=S)N2CCc2ccncc2)cc1 (stereo not given) | 88* | -19 | 0 | 97* | 0.1 | 18
CCCn1c(=O)c2c(C(=O)OCC)cc(-c3ccco3)nc2n(CCC)c1=O | 30 | -9 | 0.4 | 61* | 0.7 | -10
CCOC(=O)C1=C(N)c2ccccc2CC1C(C)C (stereo not given) | 96* | -8 | 0.2 | 81* | 0 | -9
Nc1c(C(=O)c2ccccc2)oc2ccc(Br)cc12 | 70* | 13 | 0.5 | 49 | 0.3 | 4
CCc1ccccc1-n1c(SCC(=O)Nc2ccc3c(c2)OCCO3)nc2[nH]ncc2c1=O | 54* | -22 | 0.4 | 61* | 0.5 | 16
COc1ccccc1NC(=O)C1=C(C)NC(SCC(=O)c2ccc(C)cc2)=C(C#N)C1c1ccco1 (stereo not given) | 84* | 0 | 0.1 | 90* | 0.2 | -29
COc1ccc(/C=N/NC(=O)C(=O)N2CCN(c3ccccc3OC)CC2)cc1 | 7 | 18 | 0.6 | 36 | 0.9 | -11
S=C(c1ccc(-c2ccc(Cl)c(Cl)c2)o1)N1CCOCC1 | 88* | . | 0.1 | 89* | 0.1 | .
O=C(N=Nc1c(O)[nH]c2ccc(Br)cc12)c1ccccc1-n1cccc1 | 36 | 5 | 0.4 | 64* | 0.6 | 16
Cc1ccc(NC(NC(=O)c2cccs2)C(Cl)(Cl)Cl)cc1 (stereo not given) | 95* | 13 | 0 | 99* | 0.1 | -9
CCOC(=O)N1CCN(CCC(=O)Nc2ccc(Br)cc2)CC1 | 92* | -4 | 0.1 | 95* | 0.1 | -14
C/C=C/c1ccc(OCCCCn2cncn2)c(OC)c1 | 75* | -20 | 0.5 | 47 | 0.2 | -12
CC(C)N(Cc1nc(-c2ccccc2)no1)C(=O)C(C)(C)C | 52* | 8 | 0.6 | 44 | 0.5 | -5
c1ccc2c(c1)ccc1nnc(SCc3ccc4c(c3)OCO4)n12 | 48 | 11 | 0.6 | 36 | 0.5 | 3
Cc1ccc2cc(C#N)c(N3CCCN(C(=O)C4CCCO4)CC3)nc2c1C (stereo not given) | 85* | . | 0.2 | 82* | 0.1 | .
O=C(NCCNS(=O)(=O)c1cccc(C(F)(F)F)c1)c1cc(OCC(F)(F)F)ccc1OCC(F)(F)F | 80* | 0 | 0.8 | 16 | 0.2 | -11
COC(=O)C1C(O)=C(C=NCC(C)N=CC2=C(O)C(C(=O)OC)C(C)(C)CC2=O)C(=O)CC1(C)C (stereo not given) | 0 | -6 | 1.1 | -6 | 1 | -1
CCOc1ccccc1-n1nnnc1SCC(=O)Nc1cc(C)on1 | 33 | -20 | 1 | -4 | 0.7 | -6
COc1ccc(S(=O)(=O)Nc2ccc(S(=O)(=O)N3CCOCC3)cc2)cc1C | 76* | 8 | 0.1 | 93* | 0.2 | -11
O=C1NCCCC1C(=O)Nc1ccccn1 (stereo not given) | 3 | 4 | 1 | 2 | 1 | -2
Cc1cc(NCc2ccccn2)ccc1Br | 63* | 1 | 0.8 | 23 | 0.4 | -8
Cc1cc(C(=O)N2CCN(CCc3ccccc3)CC2)no1 | 42 | -19 | 0.9 | 6 | 0.6 | -12
c1ccc(C(c2nnnn2C2CCCC2)N2CCCCCC2)nc1 (stereo not given) | 52* | -1 | 0.5 | 46 | 0.5 | -10
C=CCn1c(SCC(=O)Nc2ncc(Cc3ccc(Br)cc3)s2)nnc1-c1ccncc1 | 33 | -27 | 1 | -1 | 0.7 | -6
SMILES | CYP2C19 inhib | Plk1 PBD FP | CYP2C9 activ | CYP2C9 inhib | CYP2C19 act | PLK1 inh
CCOC1(C(F)(F)F)NC(=O)N(Cc2ccc(OC)cc2)C1=O (stereo not given) | 38 | 11 | 0.9 | 14 | 0.6 | -3
Cc1ccnc(SCCn2c(N3CCCCC3)nc3c2c(=O)n(C)c(=O)n3C)n1 | 21 | 8 | 0.6 | 37 | 0.8 | -6
CCn1c(-c2ccc(C)cc2)n[nH]c1=S | 45 | 23 | 0.7 | 32 | 0.6 | -12
COc1ccc(NCc2nnc(SCC(=O)Nc3cc(C(F)(F)F)ccc3Cl)o2)cc1 | 82* | 4 | 0.2 | 80* | 0.2 | 2
Cc1ccc(S(=O)(=O)N2CCCC2C(=O)N2CCCCCC2)cc1 (stereo not given) | 21 | 10 | 2.7* | -168 | 0.8 | -17
COC(=O)c1oc2ccc(Br)cc2c1NC(=O)CCCN1C(=O)c2ccccc2C1=O | 43 | . | 0.4 | 64* | 0.6 | .
COC(=O)C1=C(C)Nc2nnnn2C1c1ccco1 (stereo not given) | 20 | -7 | 0.6 | 37 | 0.8 | -4
O=C(C(c1ccccc1)c1ccccc1)N1CCN(Cc2ccccn2)CC1 | 4 | . | 0.9 | 9 | 1 | .
NC(=O)c1c(NC(=O)CSc2nnc(Cc3ccccc3)n2Cc2ccco2)sc2c1CCC2 | 25 | -21 | 0.4 | 64* | 0.8 | 0
CCOC(=O)C1=C(C)Nc2ncnn2C1c1cc(Br)ccc1F (stereo not given) | 40 | . | 0.6 | 42 | 0.6 | .
CC(=O)c1cc2c(cc1NC(=O)c1cnc(C)cn1)OCO2 | 0 | 0 | 0.8 | 16 | 1 | -10
CC(=O)Oc1ccc(C)cc1-n1nc2ccccc2n1 | 36 | 12 | 0.8 | 21 | 0.6 | -8
COc1ccc(N2CCN(C(=O)COc3ccccc3)CC2)cc1 | 5 | -22 | 0.9 | 9 | 0.9 | 2
CC(C)n1nc(C(=O)Nc2nnc(SCc3c(Cl)cccc3Cl)s2)c2ccccc2c1=O | 66* | -4 | 0.1 | 86* | 0.3 | -32
COC(=O)c1sc(S(=O)(=O)N2CCN(c3ccc(OC)cc3)CC2)c(C(=O)OC)c1C | 2 | 1 | 1 | 2 | 1 | 0
CCn1c(SCC(=O)NCc2ccco2)nnc1C(C)C | 11 | -1 | 1.3 | -27 | 0.9 | -9
CN1CCN(S(=O)(=O)c2ccc(C(=O)Nc3ccccc3)cc2)CC1 | -7 | -6 | 1 | 2 | 1.1 | -13
COc1ccc2c(c1)c(=O)oc1cc(OCC(=O)NC3CCCCC3)ccc12 | 89* | -9 | 0.7 | 32 | 0.1 | -21
COC(=O)C1CSc2[nH]c(=O)sc2C1c1ccc(OC)c(OC)c1 (stereo not given) | 15 | 8 | 0.8 | 22 | 0.8 | -6
CN(C)/C=N/c1ncc(C(=O)c2ccc(Cl)cc2)s1 | 10 | -14 | 1.1 | -14 | 0.9 | -17
Cc1ccc(-c2cnc(-c3ccncc3)o2)cc1 | 98* | 7 | 0.4 | 64* | 0 | -1
COCCNC(=O)C1CCCN(c2nn3c(=O)cc(C)nc3s2)C1 (stereo not given) | 6 | . | 0.9 | 13 | 0.9 | .
COC(=O)c1ccc(NC(=O)COc2ccccc2OC)cc1 | 44 | 33 | 0.8 | 20 | 0.6 | -3
O=C1c2ccccc2NC(c2ccc(Cl)cc2Cl)N1O (stereo not given) | 25 | 26 | 0.9 | 14 | 0.8 | -6
CCC(=O)Nc1nnc(SCc2ccc(F)cc2)s1 | . | -20 | . | . | . | -13
CN(C)c1ccc(/C=C/C(O)=C2/C(=O)N(C)C3(C)CC2c2ccccc2O3)cc1 (stereo not given) | 40 | -54 | 0.6 | 43 | 0.6 | -20

Screening data (PubChem BioAssay)
